A short description of experiment [1]: NCI Yeast Anticancer Drug Screen. Data for the rad50 strain (AID 155).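 Further: 0% = growth of vehicle-only cultures of the same strain.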 Conditions: S. cerevisiae rad50 strain growth inhibition; at 50.0 µM; active compounds read high. A digest of the protocol: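 Yeast carrying a defined DNA repair defect were exposed to test compounds, and growth was compared with vehicle-treated controls to give percent inhibition.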
Experiment [2] is described as follows: NCI Yeast Anticancer Drug Screen. Data for the mec2-1 strain (AID 157). Conditions: S. cerevisiae mec2-1 strain, at 50.0 µM, active compounds read high. The method in brief: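 Compounds were applied to mec2-1 yeast cells. Their growth was then compared with that of vehicle-treated cultures to give growth inhibition.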
Experiment [3] is described as follows: NCI Yeast Anticancer Drug Screen. Data for the sgs1 mgt1 strain (AID 161).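 Further: 0% = growth of cultures given vehicle only.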 The settings on record: S. cerevisiae sgs1 mgt1 strain, at 50.0 µM, active compounds read high. The method in brief:
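This yeast growth screen uses a strain with defined DNA-repair lesions; compound-treated growth is compared with vehicle-treated growth.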

Experiment [4] can be described thus: NCI Yeast Anticancer Drug Screen. Data for the cln2 rad14 strain (AID 165).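 Further: 0% = growth equal to vehicle treated cultures.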 Conditions: S. cerevisiae cln2 rad14 strain, at 50.0 µM, active compounds read high. The method in brief:
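Strain: cln2 rad14 yeast, altered in cell cycle control and DNA damage repair. Read-out: growth inhibition vs vehicle.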

The nature of experiment [5]: NCI Yeast Anticancer Drug Screen. Data for the bub3 strain (AID 167). The settings on record: S. cerevisiae bub3 mutant strain, at 50.0 µM, active compounds read high. A digest of the protocol:
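Compounds were applied to a genetically altered yeast strain carrying a cell-cycle control defect. Growth inhibition was scored against vehicle-treated controls.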

Experiment [6] in a line: NCI Yeast Anticancer Drug Screen. Data for the mlh1 rad18 strain (AID 175). The settings on record: S. cerevisiae mlh1 rad18 strain growth inhibition; at 50.0 µM; active compounds read high. The method in brief:
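A repair-deficient yeast strain is exposed to test compound, and growth is scored relative to vehicle-treated controls.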

Compounds without any hit were thinned out: in the full panel of roughly 79,000, 15% have a hit. Values without a mark were called inactive. Calls of active or inactive are those of the source. No stated cut-off is given here; in the data, active means growth inhibition above about 70%; inactive means the rest.

As to `CSCCC(NC(=O)CCCOc1ccc(Cl)cc1C)C(=O)O` (stereo unspecified), the growth inhibition in experiment [1] is 1.8%; in experiment [2], -12%; in experiment [3], 3.85%; in experiment [4], -29.9%; in experiment [5], -0.9%; in experiment [6], -5.25%.

Turning to `CCC([NH-])(CC)C[NH-].[Cl][Pt+2][Cl]`, the growth inhibition in experiment [1] is 2.3%; in experiment [2] it was 13.4%; in experiment [3], -31.4%; in experiment [4], -1.45%; in experiment [5], -14.1%; in experiment [6], -44.6%.

In the case of `COc1cc2c3c(c1)-c1c(ccc(OC)c1Oc1nnnn1-c1ccccc1)CC3N(C)CC2` (stereo unspecified), the growth inhibition in experiment [1] is 30.4%; in experiment [2], 26.2%; in experiment [3], 28.9%; in experiment [4] it was 52.4%; in experiment [5] it was 27.8%; in experiment [6] it was 80.5% (active).

Consider `CCCCC(CC)CN(CC)CC` (stereo unspecified), for which the growth inhibition in experiment [1] is -11.1%; in experiment [2], -4.25%; in experiment [3], -26.5%; in experiment [4], -10.4%; in experiment [5], 2.8%; in experiment [6], 4.85%.

As for `O=C1Nc2ccccc2C1=Nc1cccc2ncccc12`, the growth inhibition in experiment [1] was 3.35%; in experiment [2], -7.75%; in experiment [3], -11.1%; in experiment [4] it was -4.5%; in experiment [5], 8.7%; in experiment [6], 15.4%.

For `Cc1cc(N)c2cc(N)ccc2n1`, the growth inhibition in experiment [1] is 99.6% (active); in experiment [2], 99.5% (active); in experiment [3], 99.4% (active); in experiment [4] it was 64.7%; in experiment [5], 99.2% (active); in experiment [6], 98.2% (active).

On to `Clc1ccccc1-n1cccc1/C=N\N=C/c1cccn1-c1ccccc1Cl`, for which the growth inhibition in experiment [1] was 0.15%; in experiment [2], 1.7%; in experiment [3] it was -6.1%; in experiment [4], -53.7%; in experiment [5], -1.8%; in experiment [6], -8%.

On to `O=C(CCN1C(=O)c2ccccc2C1=O)NCS(=O)(=O)O`, for which the growth inhibition is -11.8% in experiment [1]; -4.7% in experiment [2]; -11.1% in experiment [3]; -47.5% in experiment [4]; 16.2% in experiment [5]; -17.5% in experiment [6].

Regarding `CC(C)(C)C(=O)OCN1CCOCC1`, the growth inhibition in experiment [1] was -10.6%; in experiment [2] it was 10.9%; in experiment [3], 0.65%; in experiment [4] it was -47.8%; in experiment [5], -9.15%; in experiment [6], -10.2%.

For `CCCC[Si]CCCC`, the growth inhibition in experiment [1] was 14.8%; in experiment [2] it was 10%; in experiment [3], 1.1%; in experiment [4], 14.6%; in experiment [5], 4.5%; in experiment [6] it was 11.2%.

For the compound `O=C(CO)C(O)C(O)C(O)CO` (stereo unspecified), the growth inhibition in experiment [1] was 1.65%; in experiment [2] it was -9.75%; in experiment [3], -7.45%; in experiment [4], 8.75%; in experiment [5], 19.9%; in experiment [6], 0.95%.

In the case of `N=c1ccc2nc(N)nn(O)c-2c1`, the growth inhibition in experiment [1] is -1.2%; in experiment [2] it was 12.1%; in experiment [3], 2.9%; in experiment [4] it was -3.4%; in experiment [5], -37.3%; in experiment [6] it was -44%.

As to `COc1cc2c(cc1O)[C@@H]1Cc3c(cc(OC)c(OC)c3Oc3cc4c(cc3OC)CCN(C)[C@@H]4Cc3ccc(O)cc3)[C@H](C2)N1C`, the growth inhibition in experiment [1] was 14.9%; in experiment [2] it was 8.75%; in experiment [3], 0.15%; in experiment [4], 12.1%; in experiment [5], -10.4%; in experiment [6], -56%.

As for `CCOC(=O)C1=NN(c2ccccc2)C(=O)/C1=C\N1CC(=O)NC1=S`, the growth inhibition in experiment [1] was -19.4%; in experiment [2] it was -14.2%; in experiment [3], -31.5%; in experiment [4], -10.2%; in experiment [5], 9.85%; in experiment [6] it was -32.1%.

On to `CC1(C)OC(=C(C#N)C#N)C(C#N)=C1/C=C/c1ccncc1`, for which the growth inhibition is 25.7% in experiment [1]; 29.4% in experiment [2]; 19.8% in experiment [3]; 18.2% in experiment [4]; 31.5% in experiment [5]; -2.45% in experiment [6].

With `CC(=O)N(C)c1ccc(C)cc1`, the growth inhibition in experiment [1] was -14.9%; in experiment [2] it was -1.05%; in experiment [3] it was -4.35%; in experiment [4] it was -27.6%; in experiment [5], -4.2%; in experiment [6] it was 7%.

For the compound `Clc1cccc(-c2ncc(-c3ccccc3)o2)c1`, the growth inhibition is 8.7% in experiment [1]; -3.8% in experiment [2]; -0.6% in experiment [3]; -29.2% in experiment [4]; 2.15% in experiment [5]; 19.1% in experiment [6].

For `CCOC(=O)c1c[nH]c(=S)n(C)c1=O`, the growth inhibition was -6.6% in experiment [1]; -10.2% in experiment [2]; -6.65% in experiment [3]; -14.1% in experiment [4]; 0.4% in experiment [5]; 2.1% in experiment [6].

For the compound `CCCNC(=O)OCC#CCOC(=O)NCCC`, the growth inhibition was 2.5% in experiment [1]; -4.15% in experiment [2]; 15.4% in experiment [3]; -38.5% in experiment [4]; 12.5% in experiment [5]; -6.1% in experiment [6].

For the compound `CCC(=O)C(C)C(=O)C(=O)NCCNC(=O)C(=O)C(C)C(=O)CC` (stereo unspecified), the growth inhibition is 19.9% in experiment [1]; -1.3% in experiment [2]; 2.75% in experiment [3]; -16.6% in experiment [4]; -8.5% in experiment [5]; -25.6% in experiment [6].

Turning to `COC12CC3C4CCC5CC(O)CCC5(C)C4CCC3(C)C1C(C)C1(CCC(C)CO1)O2` (stereo unspecified), the growth inhibition in experiment [1] was 33.6%; in experiment [2] it was 8.7%; in experiment [3] it was 13.1%; in experiment [4], 19.8%; in experiment [5], 1.05%; in experiment [6], -0.4%.

(Values after PubChem BioAssay (NCI).)
